ADAM17 inh: ADAM17 inhibition, QFRET primary screen | P78536 | recombinant ADAM17, EDANS/DABCYL FRET peptide cleavage | inhibition, % at 6.95 µM | hit rate 0.83% among 370,000 | AID 720648;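 active = inhibition above the mean of compounds lying between control limits plus 3 SD, set per campaign, cut at about 8.5% in these data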
NR3A LBD binder: modulates the human NR3A ligand-binding domain; NR3A LBD differential scanning fluorimetry, Tm shift; 0% = protein alone, 100% = glycine-bound protein; Tm shift relative to glycine control, % at 25 µM; hit rate 2.5% among 340,000; AID 1259313;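 active = melting temperature shift of at least 10% of the positive control shift, at one fixed dose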
FAS TE block: FAS thioesterase (human) inhibition | recombinant FAS-TE, OMFH fluorogenic substrate, fluorescence endpoint | inhibition, % at 15 µM | hit rate 0.67% among 360,000;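 active = compounds whose normalised, plate-corrected inhibition of enzyme fluorescence in the single-dose primary screen is 50% or more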
ADAM10 inh: ADAM10 inhibition, QFRET primary screen; O14672; recombinant ADAM10, EDANS/DABCYL FRET peptide cleavage, 3 h; inhibition, % at 7 µM; hit rate 0.62% among 370,000;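 active = inhibition above a per-campaign cutoff equal to the mean of compounds falling between control-based bounds plus 3 SD, cut at about 20% in these data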
Target sequence (O14672 214-748 limits assumed): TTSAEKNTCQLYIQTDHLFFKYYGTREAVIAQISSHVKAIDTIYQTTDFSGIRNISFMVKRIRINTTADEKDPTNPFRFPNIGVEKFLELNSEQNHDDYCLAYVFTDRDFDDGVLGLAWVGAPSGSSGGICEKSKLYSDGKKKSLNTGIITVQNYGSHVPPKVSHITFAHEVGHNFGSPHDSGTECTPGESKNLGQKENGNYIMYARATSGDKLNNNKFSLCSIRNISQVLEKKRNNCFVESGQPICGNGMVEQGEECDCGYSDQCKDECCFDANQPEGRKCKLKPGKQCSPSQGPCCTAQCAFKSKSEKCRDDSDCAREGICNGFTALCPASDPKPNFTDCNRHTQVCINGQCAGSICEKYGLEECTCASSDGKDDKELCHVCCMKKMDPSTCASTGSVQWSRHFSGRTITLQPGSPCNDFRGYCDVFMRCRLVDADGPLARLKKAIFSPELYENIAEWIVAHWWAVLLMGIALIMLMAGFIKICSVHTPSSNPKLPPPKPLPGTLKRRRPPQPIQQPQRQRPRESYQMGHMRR
aDG glyco act: increases alpha dystroglycan glycosylation | Pro5-aDG cells, alpha-DG glycosylation AlphaScreen (IIH6); 0% Pro5, 100% B10-LARGE cell signal | activation, % at 10 µM | hit rate 0.22% among 360,000 | AID 624168;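 active = activation of at least 8% versus controls, or a plate z-score of at least 8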;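 also: Pro5 are CHO cells carrying HIG-tagged alpha-DG that lacks glycosylation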
Of the large screens only hits and unclear results are named; the others gave an inactive call. Sampled rows, rich in hits. Any-hit rate of the full collection: about 4%.

O=C(N/N=C/c1ccccc1[N+](=O)[O-])c1ccc2nc[nH]c2c1	none
COc1cc(NC(=O)c2cccc(Cl)c2)ccc1NC(=O)c1cccs1	NR3A LBD binder 30
COc1ccc(/C(N)=N/OC(=O)c2cccs2)cc1OC	NR3A LBD binder 22
N#C/C(=C\c1cccs1)c1nc2ccccc2[nH]1	NR3A LBD binder 22
O=C1C=C(c2ccc3[nH]ccc3c2)C[C@@H](c2ccc(F)cc2)C1	NR3A LBD binder 21
CC(C)(C)c1ccc(S(=O)(=O)NNC(=O)C2CCN(Cc3cccc(F)c3)CC2)cc1	none
COc1ccccc1C(=O)Nc1ccnn1C1CCN(C/C=C/c2ccccc2)CC1	NR3A LBD binder 12.6
Cc1ccc(C(=O)O)cc1NS(=O)(=O)c1ccc2ccccc2c1	none
CC1(C)CC2(CC(c3ccccc3F)c3ccc(O)c(O)c3O2)NC(=S)N1 (configuration not stated)	none
COc1cc(/C=C2\N=C(c3ccccc3)OC2=O)ccc1OC(C)=O	none
CN1C(C(=O)NCc2ccccc2)CC2Cn3c(nc4cc5ccccc5cc43)C21 (configuration not stated)	NR3A LBD binder 12
O=C(/C=C/c1cccc([N+](=O)[O-])c1)Nc1cccc(NC(=O)c2ccco2)c1	NR3A LBD binder 27
CC(C)c1ccc(-c2cc(C(=O)N3N=C(C(F)F)CC3(O)C(F)F)c3ccccc3n2)cc1 (configuration not stated)	NR3A LBD binder 35
Cc1ccc(-c2nnn3c2nc(NCCc2ccc(S(N)(=O)=O)cc2)c2ccccc23)cc1	NR3A LBD binder 85.6
Nc1cccc2c1C(=O)N(C(=O)c1cccc(S(=O)(=O)N3CCCC3)c1)C2=O	none
CC(=O)Nc1ccc2nc(-c3ccncc3)[nH]c2c1	none
Cn1cnc2c1c(=O)[nH]c(=O)n2Cc1ccccc1	NR3A LBD binder 10.3
CC(C)CC(c1nnnn1Cc1cccs1)N1CCN(c2nc3ccccc3s2)CC1 (configuration not stated)	none
Cc1nc2cc(NC(=O)N3CCCCC3)ccc2n1C	none
O=C(c1cccc([N+](=O)[O-])c1)n1nc(-c2ccccc2)nc1NCc1ccccc1	none
COc1ccc(NC(=O)c2ccc(F)c(F)c2)c2ccccc12	none
Cn1c(CNc2ccccc2O)nc2ccccc21	none
O=C(NC(=S)Nc1ccc(NC(=O)c2cccs2)cc1)c1ccco1	NR3A LBD binder 24
COc1ccc(CC(=O)N2CCC(n3nccc3NC(=O)C3CCOC3)CC2)cc1 (configuration not stated)	none
O=[N+]([O-])c1ccc(Nc2nc(N/N=C/c3cccc(F)c3)nc(N3CCCC3)n2)cc1	NR3A LBD binder 25
O=C(Nc1ccc(Br)c(Cl)c1)c1ccco1	none
COc1ccc(/C=C2\SC(=S)NC2=O)cc1OS(=O)(=O)c1ccc(NC(C)=O)cc1	NR3A LBD binder 18
Cc1ccc2cc3cc(C(=O)NC4CCCCC4)oc3nc2c1	none
CC(=O)c1ccc(NC(=S)Nc2ccc3cn[nH]c3c2)cc1	NR3A LBD binder 10
CNc1nc2c(-c3ccc(Cl)cc3)nnn2c2ccccc12	none
CCOc1ccc(/C=C/C2=Cc3c(sc(NC(=O)CSc4n[nH]c(N)n4)c3C#N)C(C)(C)C2)cc1	NR3A LBD binder 14
CC(CCC(C)C(C)(C)C)[C@@H]1CC[C@H]2C3C[C@H](OS(O)(=S)=S)[C@H]4C[C@H](OS(O)(=S)=S)[C@@H](OS(O)(=S)=S)C[C@]4(C)[C@H]3CC[C@]12C (some centres not stated) (tested in a mixture with another compound)	FAS TE block 81 (no result: ADAM17 inh, ADAM10 inh)
C/C(=N\NC(=O)Cc1c[nH]c2ccccc12)c1ccc2ccccc2c1	NR3A LBD binder 15
O=C1[C@H]2[C@@H](c3ccc(Cl)cc3)N3C(=O)N(c4cccc(F)c4)C(=O)[C@@]3(Cc3ccc(Cl)cc3)[C@H]2C(=O)N1C1CCCCC1	NR3A LBD binder 14, FAS TE block 96 (no result: ADAM17 inh, ADAM10 inh)
COc1ccc(OC)c(NC(=O)c2ccc(OCC(=O)N3CCOCC3)c(OC)c2)c1	NR3A LBD binder 22
COc1ccc(C(=O)NCCSC2CCCCC2)cc1	none
COc1ccc(C(=O)N2CCCC(c3cc(C(=O)NCc4ccccc4)no3)C2)cc1 (configuration not stated)	none (no result: NR3A LBD binder)
Cc1ccc(NC(=O)CN2C(=O)NC(Cc3ccccc3)C2=O)cc1Cl (configuration not stated)	NR3A LBD binder 15.0
OCCN(Cc1ccccc1)Cc1nc(CC2CC2)no1	none
O=C(C1CN(S(=O)(=O)c2ccccc2)CCN1S(=O)(=O)c1ccccc1)N1CCCCCC1 (configuration not stated)	none
CCCC(c1nnnn1Cc1ccc2c(c1)OCO2)N1CCC(C(N)=O)CC1 (configuration not stated)	none
CC(C)(CNC(=S)NCCc1ccccc1)CNC(=S)NCCc1ccccc1	NR3A LBD binder 14
CC1(c2ccc3ccccc3c2)NC(=O)N(CC(=O)NCC(C)(C)N2CCOCC2)C1=O (configuration not stated)	NR3A LBD binder 17
CCN(CC)CCCNC(=O)c1cc2c(-c3cccc(OC)c3)nn(C)c2s1	NR3A LBD binder 11
CCOc1ccc(C(=O)COc2ccc(NC(C)=O)cc2)cc1	none
Cc1ccc(OCCNC(=O)c2cccc(C)c2)cc1	none
C/C(=N/NC(=O)c1ccoc1C)c1cccc(NC(=O)C(F)(F)F)c1	none
COc1ccc2nc(NC(=O)CSC3=NCCS3)sc2c1	none
CCOc1ccc(NC(=O)Nc2nc3ccc(S(C)(=O)=O)cc3s2)cc1	NR3A LBD binder 30
CC(=O)c1ccc(-c2ccc(C(=O)NCC(c3ccco3)N(C)C)o2)cc1 (configuration not stated)	none
CCCOc1ccc(N2C(=O)CC(N(Cc3ccc(OC)cc3)C(=S)Nc3ccccc3)C2=O)cc1 (configuration not stated)	NR3A LBD binder 24
COc1nc(N(c2ccccc2)c2ccccc2)nc(-n2ccnc2)n1	none
COC(=O)c1ccc(Nc2ncnc3c2cnn3-c2cccc(C)c2)cc1	none
CN(Cc1ccccc1)C(=O)c1[nH]cnc1C(=O)NC1CCN(C(=O)OC(C)(C)C)CC1	none
COc1ccc(S(=O)(=O)N2CCC(C(=O)NCCC(=O)Nc3cccc(OC)c3)CC2)cc1	none
CC(C)C[C@H]1COc2cc(Br)ccc2S(=O)(=O)N1Cc1cn(Cc2ccc(Cl)cc2)nn1	none (no result: NR3A LBD binder, FAS TE block, aDG glyco act)
COc1ccc(NC(=O)c2ccc3c(=O)n(-c4ccc(OC)cc4OC)c(=S)[nH]c3c2)c(OC)c1	none
COc1ccc(NC(=S)NNC(=S)Nc2cccc(C(F)(F)F)c2)cc1	NR3A LBD binder 34
CCOc1cc(OCC)cc(C(=O)NC(=S)Nc2cccc(C(F)(F)F)c2)c1	none
Cc1cc2c(cc1S(=O)(=O)N1CCCC1)n(C)c(=O)c(=O)n2C	none

Screening results from PubChem BioAssay.
